An excerpt weighted towards active compounds, which were near 7.5% of everything screened.
SMN2 splice enh: enhancers of SMN2 splice variant expression; HEK293 SMN2-luciferase splicing reporter, luminescence, 30-36 h; Potency, µM (titrated, usually from 46.1 µM), hits mostly activators; 210,000 tested, 2.8% active; note: nearly all actives have a fitted effect of over 55% in size
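HEK293 cells carry an SMN2 […]–luciferase reporter in which exon 7 inclusion puts luciferase in frame. Cells were plated 10-12 h before compound addition, then incubated 30-36 h at 37C. ONE-Glo luminescence was read; sodium butyrate at 4.5 mM final served as control.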
Rab9 promoter act: Rab9 promoter activation. Huh7 Rab9 promoter-luciferase reporter, luminescence, 24 h. Potency, µM (doses to about 9.22 µM), most hits filed as activators. 320,000 tested, 2.8% active. AID 485297; note: nearly all actives have a fitted effect of over 60% in size
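Cells were plated at 1500 per well in reduced-serum medium with 10% FBS and left 2 h. Compound in DMSO was then added for 24 h at 37 °C. Reporter signal was read by luminescence after 10 min with luciferase detection reagent.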
ELG1 genotoxic: induces genotoxicity in HEK293T cells with luciferase-tagged ELG1; HEK293T ELG1-luciferase reporter, luminescence, 16 h; 330,000 tested, 1.3% active; Potency, µM (series often up to 46 µM), hits mostly activators; note: nearly all actives have a fitted effect of over 60% in size
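Genotoxicity was scored as increased ELG1-luciferase reporter signal, measured by ONE-Glo luminescence (30 min, room temperature). Compound or vehicle exposure of the HEK293T reporter cells lasted 16 hr at 37°C.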
FLuc counter: counter-screen for miR-21 project: firefly luciferase inhibitors or activators | purified FLuc, Km substrates, luminescence inhibition | AID 588342 | P08659 | Potency, µM (doses to about 57.5 µM), hits mostly inhibitors | 360,000 tested, 6.9% active; note: nearly all actives have a fitted effect of over 55% in size
Target sequence (P08659 whole entry, looked up): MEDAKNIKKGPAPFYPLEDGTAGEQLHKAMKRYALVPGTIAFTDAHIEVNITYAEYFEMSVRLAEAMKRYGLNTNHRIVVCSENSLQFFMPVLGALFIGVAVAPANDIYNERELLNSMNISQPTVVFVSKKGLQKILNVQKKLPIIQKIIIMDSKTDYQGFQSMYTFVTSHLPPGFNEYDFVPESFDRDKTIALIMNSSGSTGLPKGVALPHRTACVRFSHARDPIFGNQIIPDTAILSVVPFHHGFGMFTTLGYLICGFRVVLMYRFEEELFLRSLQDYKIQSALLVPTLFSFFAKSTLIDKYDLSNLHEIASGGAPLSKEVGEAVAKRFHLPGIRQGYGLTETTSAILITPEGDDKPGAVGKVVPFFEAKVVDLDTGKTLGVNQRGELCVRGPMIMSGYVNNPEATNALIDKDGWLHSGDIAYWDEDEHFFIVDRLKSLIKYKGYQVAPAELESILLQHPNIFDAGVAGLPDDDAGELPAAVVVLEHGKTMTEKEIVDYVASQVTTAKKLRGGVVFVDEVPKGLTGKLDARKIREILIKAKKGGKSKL
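Purified P. pyralis luciferase (10nM final) with 10uM D-luciferin and 10uM ATP (Km levels) in 50mM Tris acetate pH 7.5, 10mM Mg acetate, 0.01% Tween-20, 0.05% BSA; qHTS 6-point titration, ~60 µM downward; luminescence read.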
NPC1 promoter act: NPC1 promoter activation; Potency, µM (highest dose often 9.22 µM), actives largely listed as activators; AID 485313; 320,000 tested, 2.4% active; Huh7 NPC1 promoter luciferase reporter, 24 h; note: nearly all actives have a fitted effect of over 60% in size
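Huh7 reporter cells (NPC1 promoter driving luciferase) are dosed with compound for 24 h at 37 °C, 5% CO2; luciferase detection reagent is then added and luminescence measured after 10 min at ambient temperature.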
Hits are given with their value; n = inactive; u = inconclusive; x = no result given; [ ] = another dose, or the depositor's remark. Calls come from the whole dose curve; as a rule, active = well fitted curve in the direction sought with a large enough effect; inconclusive = small, poorly fitted or top-dose-only effect, or another doubt; inactive = no such curve, though single readings can be large; an effect the other way counts as inactive or inconclusive.

SMILES	SMN2 splice enh	Rab9 promoter act	ELG1 genotoxic	FLuc counter	NPC1 promoter act
CCOC(=O)CNC(=O)CSc1nc(-c2ccc(OC)cc2)ns1	n	n	n	12µM	n
CC(C)OCCCNC(=O)c1cc(-c2cccnc2)nc2ccccc12	x	n	n	n	n
Cn1c(=O)n(C)c2cc(NC(=O)COc3ccc(F)cc3F)ccc21	x	n	n	n	n
CC(C)Oc1cccc(-c2cc(C(=O)NN3CCOCC3)c3ccccc3n2)c1	x	n[1.84 µM]	n	13µM	n
O=C(Oc1ccc2c3c(c(=O)oc2c1)CCC3)c1ccco1	n	n	n	13µM	n
O=S(=O)(Nc1cccc(-c2ccc(N3CCCC3)nn2)c1)c1ccc(F)cc1F	x	x	x	15µM	x
Cc1cc(C(=O)NCc2ccco2)on1	n	n	n	n	n
Cc1ccc(S(=O)(=O)Nc2cccc(C(=O)NCCCN3CCCC3=O)c2)cc1F	x	n	n	n	n
Nc1[nH]n(-c2ccccc2)c(=O)c1N=Nc1ccc2c(c1)OCCO2	2.2µM	0.5µM	u	0.6µM	2µM
O=C(O)c1ccccc1SCc1cn2cc(Br)ccc2n1	u	u	u	9.5µM	u
O=C(Nc1ccc(O)cc1C(=O)O)c1ccc(NC(=O)c2ccco2)cc1	x	n	n	u	n
Cc1nnc(NC(=O)c2cccc(F)c2)s1	n	n	n	u	n
O=C(NCCC1CCCCN1S(=O)(=O)c1cccs1)C(=O)Nc1ccccc1 (stereo not given)	x	n	n	n	n
C=CCN(C(=O)CCC(=O)O)C1CC(=O)N(c2ccc(OC)cc2)C1=O (stereo not given)	n	n	n	n	n
CCOc1ccc(OCc2ccc(C(=O)Nc3cccnc3)o2)cc1	7.9µM	u	n	u	0.56µM
Cc1ccc2c(c1)c1c(c(=O)n(-c3cccc(Cl)c3)c(=O)n1CC(=O)N1CCCC1)n2C	x	x	x	n	x
O=C(N/N=C/c1ccccc1F)c1cccc2ccccc12	x	u	n	n	u
CCOC(=O)CNC(=O)Nc1nnc(-c2ccc(OCC)cc2)o1	n	n	n	12µM	n
COc1cc(C(=O)Oc2cccc(/C=N/NC(=O)c3cc(C)[nH]n3)c2)cc(OC)c1OC	x	n	n	u	n
Cc1cccc(NS(=O)(=O)c2nnc(NC(=O)c3ccc(C)c(C)c3)s2)c1	x	n	n	n	n
NC(=O)c1c(NC(=O)c2cccnc2)sc2c1CCCCC2	x	2.51µM	u	1.69µM	2.24µM
COc1ccc(/C=C/C(=O)Nc2ccccc2)cc1OC	12.6µM	3.16µM	u	13.5µM	u
Cc1ccnc(NC(=O)/C=C/c2ccccc2[N+](=O)[O-])c1	2.82µM	0.562µM	2.59µM	3.38µM	2µM
COc1cc(/C=N/NC(=O)c2cccc([N+](=O)[O-])c2)ccc1O	n	n	n	n	n
N/C(=N\OCc1ccc([N+](=O)[O-])cc1)c1ccccn1	0.794µM	u	0.082µM	0.379µM	u
SMILES	SMN2 splice enh	Rab9 promoter act	ELG1 genotoxic	FLuc counter	NPC1 promoter act
CSc1ccc(S(=O)(=O)N(CC(=O)NCc2ccccn2)c2ccc(C)cc2)cc1	x	n	n	n	n
CCOC(=O)c1c(CSCc2ccccc2)oc2ccc(O)c(CN(C)C)c12	x	n	n	n	n
COc1ccc(C(C(=O)Nc2ccc3c(c2)OCO3)N(C)C(=O)Cc2c[nH]c3ccccc23)cc1 (stereo not given)	n[1.84 µM]	n	n	n	n
O=S(=O)(c1cccc2nsnc12)N1CCN(c2ncccn2)CC1	n	n	n	n	n
O=C1COc2ccc(C(=O)COC(=O)Cn3cnc4ccccc43)cc2N1	n	n	n	n	n
O=C1N/C(=N\N=C\c2ccc3ncccc3c2)SC1Cc1ccc(SC(F)F)cc1 (stereo not given)	12.6µM	u	u	0.536µM	u
O=C(Nc1ccc2ccccc2c1)c1cccc(F)c1	x	0.708µM	u	2.13µM	1.26µM
O=C(NCCc1c[nH]c2ccccc12)c1cc(Cl)c2c(c1)OCO2	x	1.4µM	u	24µM	2.5µM
Cc1ccc(-n2[nH]c(C)c(C=Nc3cc(C)ccn3)c2=O)cc1	u	n	n	u	n
Cc1ccc2nc(NC(=O)c3ccccn3)sc2c1	x	u	0.16µM	0.17µM	u
C=CCc1cccc(/C=N/c2nc3ccccc3n2CC)c1O	n	n	n	n	n
CCOc1cc(C(c2c(C)[nH]n(-c3ccccc3)c2=O)c2c(C)[nH]n(-c3ccccc3)c2=O)ccc1O	n	x	x	12µM	x
Cc1cc2c(=O)[nH]c(Cc3ccccc3)nc2s1	n	n	n	n	n
Cc1ccc(NC(=O)C(C)OC(=O)CSc2ccccc2)cc1 (stereo not given)	x	x	n	x	x
